Mot1-301 SUMO = yeast Mot1-301 growth rescue at high temperature, primary screen, SUMOylation pathway inhibitor project, S. cerevisiae, ATP luminescence, 38.5C. growth rescue, % at 18.8 µM. actives 1% (n = 320,000). AID 2716, 2010. S. cerevisiae Mot1-301 growth rescue; percent above DMSO median, 100 means doubled;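 active = every valid replicate shows activation above 250% relative to neutral control wells; inactive = the rest, any valid replicate at or below 250%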;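 also: OY570 slx delta 5 strain wells were the positive control but not used for scaling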
AI-2 QS mod = Vibrio harveyi AI-2 quorum sensing modulators, primary screen, JMH597 strain, luminescence/OD600 ratio; activity change, % at 7.5 µM; actives 0.4% (n = 300,000); Vibrio harveyi JMH597 AI-2 luminescence/OD600 ratio, 9 h; stronger effect = lower value; strain lacks LuxN and CqsS sensors; 0 = neutral-control median; AID 2094, 2009; in the data active = activity change below about -75%, passing the limit was not always enough;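 also: luminescence divided by OD600 gain over 9 h not by final OD600 alone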
HIF act = HIF pathway transcriptional activators, primary screen, cell-based, U2OS HRE-luciferase, luminescence; actives 0.32% (n = 300,000); activation, % at 7.5 µM (by protocol); U2OS HRE-luciferase reporter; normalized: DMSO 0%, desferrioxamine 100%; AID 1910, 2009;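 active = mean activation of at least 10% of the iron chelator positive control signal, with at least half of replicates also reaching 10%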
ALR H2O2 inh = inhibitors of human ALR sulfhydryl oxidase, primary screen, biochemical, H2O2 detection, HRP-luminol luminescence, single point. FAD-linked sulfhydryl oxidase ALR (Homo sapiens), P55789. inhibition, % (concentration not given with the values). actives 3.8% (n = 290,000). purified ALR, DTT oxidation;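 active = mean replicate inhibition above about 79%, with every replicate also reaching it, limit read from the data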
Target sequence (P55789 whole entry, looked up): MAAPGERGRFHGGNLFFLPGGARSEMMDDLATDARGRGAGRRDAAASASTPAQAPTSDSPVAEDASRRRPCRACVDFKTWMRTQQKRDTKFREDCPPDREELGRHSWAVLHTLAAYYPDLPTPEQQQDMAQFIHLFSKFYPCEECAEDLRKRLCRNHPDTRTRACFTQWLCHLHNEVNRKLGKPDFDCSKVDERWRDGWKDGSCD
Starred values were filed as active, the others as inactive; i = inactive; ? = inconclusive; . = no result shown. A selection: hits, their analogues and other compounds. The true share with any hit is near 4.8%.

SMILES | Mot1-301 SUMO | AI-2 QS mod | HIF act | ALR H2O2 inh
CC[C@]1(c2ccccc2OC)ON(c2ccccc2C(F)(F)F)C1=O | 225 | . | . | -5
O=C(CSC1=NCCN1)Nc1ccccc1[N+](=O)[O-] | -25 | 14 | 0 | 99*
O=C(COc1coc(CN2CCN(c3ccccc3)CC2)cc1=O)NCC1CCCO1 (stereo unspecified) | -12 | -7 | 0 | 93*
Cc1cc(=O)[nH]c2ccc(S(=O)(=O)Nc3ccc(O)cc3)cc12 | -9 | -11 | -16 | 99*
O=c1cc(CN2CCCCCC2)nc2sccn12 | 147 | 0 | 0 | -9
COc1ccc(-c2cc(C(=O)NCC3CCCO3)c3ccccc3n2)c(OC)c1 (stereo unspecified) | 6 | 10 | 0 | 0
COc1cc(/C=N/N=C(\N)c2nonc2N)ccc1O | -16 | 18 | 3 | 99*
C(=N\Nc1ccccc1)/c1ccc(N2CCOCC2)cc1 | 63 | 32 | 2 | -35
CC(CCN1C(Nc2ccccc2)=NC[C@@H]1Cc1ccccc1)c1ccccc1 (stereo partly specified) | 218 | 10 | 0 | -5
C=CCn1c(SCC(=O)c2cccs2)nnc1-c1cccc(OC)c1 | -24 | -2 | 0 | 93*
O=[N+]([O-])c1cnc(Sc2ccncn2)s1 | 44 | -88* | -6 | -13
Cc1ccc(NC(=O)CSc2nc(N)cc(=O)[nH]2)cc1Cl | 47 | 12 | 0 | 95*
O=C(COC(=O)Cc1c(F)cccc1Cl)NC1CCS(=O)(=O)C1 (stereo unspecified) | -21 | 22 | 0 | -3
Cc1ccc(NC2CCCN(C(=O)c3cccs3)C2)cc1C (stereo unspecified) | . | 2 | 0 | 99*
Cc1ccccc1-n1nnnc1SCC(=O)NNC(=O)c1ccc(NC(=O)CC#N)cc1 | -10 | . | . | 24
COc1ccc(Cl)cc1NS(=O)(=O)c1cccc(C(=O)NCC(c2ccco2)N(C)C)c1 (stereo unspecified) | 14 | 8 | -1 | 1
CCc1ccc(-c2nc(CSCC(=O)N3CCN(c4ncccn4)CC3)c(C)o2)cc1 | i | -5 | -1 | 97*
Nn1c(SCC(=O)Nc2ccc(N3CCOCC3)cc2)nnc1C1CC1 | -4 | . | . | 99*
COc1ccccc1Oc1coc2cc(O)ccc2c1=O | -9 | 20 | 0 | 1
CCN(CC)CCCNC(=O)c1cc2c(-c3ccc(Cl)cc3)nn(C)c2s1 | -4 | 20 | . | 94*
Cc1ccc2c(c1)-n1c(nc3cc(Cl)ccc3c1=O)C(CC(C)C)NC2=O (stereo unspecified) | 35 | . | . | 5
CCN1CCCc2cc(CN(CCN3CCOCC3)C(=S)Nc3cccc(OC)c3)ccc21 | -2 | 18 | 0 | 87*
O=C1Nc2ccccc2N(O)N1c1cc(-c2cccc(Cl)c2)no1 | -14 | 11 | 0 | 79*
Cc1ccc(CN(Cc2cc3cccc(C)c3[nH]c2=O)C(=O)N(C)C)cc1 | 317* | 16 | 0 | .
Cc1ccc(-c2csc(=S)[nH]2)cc1 | . | -31 | 2 | 64
SMILES | Mot1-301 SUMO | AI-2 QS mod | HIF act | ALR H2O2 inh
COc1cc(-c2nnc(-c3cc(OC)c(OC)c(OC)c3)o2)cc(OC)c1OC | 6 | 10 | 0 | 0
COc1cc(/C=C/C(=O)OC[C@H]2O[C@H](OC3(CO)OC(CO)C(O)C3O)[C@H](O)[C@@H](O)[C@@H]2O)ccc1O (stereo partly specified) | 0 | . | . | ?
CCC(=O)N1CCc2cc(S(=O)(=O)NCCC(=O)N3CCN(c4cccc(C)c4)C(C)C3)ccc21 (stereo unspecified) | 10 | 21 | 0 | 98*
O=C(COC(=O)C1CCCCC1)Nc1ccc(N2CCCCC2)cc1 | . | 16 | 0 | 88*
O=C(CSc1ncnc2c1nnn2Cc1ccccc1F)NCC1CCCO1 (stereo unspecified) | 52 | 7 | 1 | 23
Cc1nnc(SCC(=O)c2c(N)n(C)c(=O)n(C)c2=O)n1Cc1ccccc1 | -8 | 30 | 0 | -7
COCCNC(=O)Cn1nc(-c2ccc(C)cc2)c2ccccc2c1=O | 8 | 13 | 1 | 1
CCOC(=O)C1=CC[C@@H](c2cc(OC)c(OC)c(OC)c2)N(S(=O)(=O)c2ccc(C)cc2)[C@H]1C(=O)OCC | 6 | . | . | -1
Cc1cc(C)cc(C(=O)Nc2ccc(N3CCN(C(=O)c4ccco4)CC3)cc2)c1 | 2 | 28 | -15 | 2
O=c1oc(C2(O)CCCCC2)cc2ccc(-c3ccc4[nH]ccc4c3)cc12 | -24 | . | . | -4
Cc1[nH]c2ccc(C(=O)OC(C)C(=O)N(C)c3ccccc3)cc2c1C (stereo unspecified) | 9 | 23 | -1 | -1
Cc1ccc(CN(C)C(=O)CCc2nc3sc4c(c3c(=O)[nH]2)CCCC4)o1 | 401 | 1 | -1 | 98*
COc1ccccc1CNC(=O)[C@@H](NC(=O)C1CCN(C(=O)[C@@H]2CCCN2)CC1)C(C)C | 8 | -1 | 0 | -6
NCCCCCc1nnc(SCc2ccc(Cl)cc2Cl)o1 | -4 | 15 | 0 | 99*
CN1CCN(C(=O)CCCN2C(=O)/C(=C/c3ccccc3)SC2=S)CC1 | -23 | 31 | 1 | 3
CC(C)(C)OC(=O)NCC(=O)Oc1cc2oc(=O)cc(-c3ccccc3)c2cc1Cl | 30 | 28 | 0 | 9
COc1ccc(NC(=O)CSc2nc(O)c(Cc3ccccc3)c(=O)[nH]2)cc1 | -3 | 7 | 0 | 99*
NC(=S)Nc1nc2ccccc2s1 | -7 | 23 | 6 | 94*
N#CCC(=O)Nc1ccc(C(=O)OCC(=O)NC(=O)Cc2ccccc2)cc1 | 4 | 39 | -1 | 99*
Cc1cccc(N2CCN(C(=O)c3ccc(NS(=O)(=O)c4ccc5[nH]c(=O)[nH]c5c4)cc3)CC2)c1C | -16 | 24 | 0 | -1
CCN(CCCNC(=O)C1CCN(S(=O)(=O)CC)CC1)c1ccccc1 | -8 | 7 | 0 | 99*
CCOC(=O)[C@@H]1[C@H]2COc3ccccc3[C@@H]2N2C(=O)N(c3ccc(C(F)(F)F)cc3)C(=O)[C@]12C | 1 | 25 | 0 | 0
CC1CCCCC12NC(=O)N(CC(=O)c1ccc(Cl)s1)C2=O (stereo unspecified) | 52 | 7 | 0 | -2
C/C(=N\NC(=O)c1ccc(-n2cnnn2)cc1)c1ccc(C)cc1 | -1 | . | . | 8
S=c1[nH]nc(-c2cc(-c3ccccc3)n[nH]2)n1/N=C/C(Br)=C/c1ccccc1 | 539* | 22 | 8 | -3
CC(NC(=O)c1ccccc1)C(=O)OCC(=O)c1c(N)n(C)c(=O)n(C)c1=O (stereo unspecified) | 1 | . | . | -2
COc1cc(/C=N/Nc2nc(N3CCCCC3)nc(N3CCCCC3)n2)ccc1OC(=O)c1ccco1 | 0 | 9 | 0 | -1
O=C(O)c1ccc(-c2nc(-c3ccccc3)c(-c3ccccc3)[nH]2)cc1 | -8 | 17 | -2 | 98*
O=C(N/N=C\c1c(O)ccc2ccccc12)c1ccc(S(=O)(=O)N2CCCCC2)cc1 | 3 | 24 | 23* | 1
O=C(CNCC1CCCCC1)Nc1ccc(N2CCCCC2)cc1 | -2 | 5 | -1 | 98*

From PubChem
